Compounds with a hit are over-represented: about 2.6% of the library has one in this group of screens.
Cruzain inh noDet = blocks cruzain activity in detergent-free assay; purified cruzain, Z-FR-AMC fluorescence, no detergent; Potency, µM, most hits filed as inhibitors; 200,000 compounds, 2.3% hits; AID 1476; also: nearly all actives have a fitted effect of over 40% in size
Target sequence (P25779 123-467 limits assumed): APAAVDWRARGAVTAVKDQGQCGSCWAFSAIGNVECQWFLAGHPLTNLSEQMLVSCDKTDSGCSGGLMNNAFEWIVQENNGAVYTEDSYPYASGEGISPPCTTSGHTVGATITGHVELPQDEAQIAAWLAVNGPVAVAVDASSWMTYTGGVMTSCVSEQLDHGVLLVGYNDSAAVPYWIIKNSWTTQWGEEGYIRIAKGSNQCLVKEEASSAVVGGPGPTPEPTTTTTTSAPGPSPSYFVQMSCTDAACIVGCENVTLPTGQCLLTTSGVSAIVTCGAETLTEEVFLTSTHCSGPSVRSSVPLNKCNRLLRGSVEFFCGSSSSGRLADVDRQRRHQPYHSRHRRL
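Detergent-free condition (0.00005% Triton X-100) in acetate buffer pH 5.5 with DTT. 1.5 nM enzyme and compound were pre-mixed 15 min, then 2 uM Z-FR-AMC substrate added; reaction progress from fluorescence change between first and third reads (60 s).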
Cruzain inh Det = inhibitors of Trypanosoma cruzi cruzain with detergent; P25779; purified cruzain, Z-FR-AMC fluorescence, 0.01% Triton; Potency, µM, actives largely listed as inhibitors; 200,000 compounds, 0.43% hits; AID 1478; also: nearly all actives have a fitted effect of over 40% in size
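Purified cruzain (1.5 nM final) was preincubated with compounds for 15 min at room temperature in 100 mM sodium acetate pH 5.5, 5 mM DTT, 0.01% Triton X-100. Reaction started with 2 uM Z-FR-AMC; AMC fluorescence change over 60 s gave activity.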
Numbers stand for hits. Calls follow the shape of the dose curve; as a rule, active = well fitted curve in the direction sought with a large enough effect; inconclusive = small, poorly fitted or top-dose-only effect, or another doubt; inactive = no such curve, though single readings can be large; an effect the other way counts as inactive or inconclusive.

Results for COc1ccc(NC(=O)COC(C)=O)cc1Cl ?
Cruzain inh noDet: inactive; Cruzain inh Det: inactive

How did COc1cc(/C=N/NC(N)=O)cc(Br)c1OCc1ccc(C)cc1 do in these assays?
Cruzain inh noDet: inconclusive; Cruzain inh Det: inactive

What do the screens show for `Oc1ccc(Nc2nc(-c3cccs3)cs2)cc1`?
Cruzain inh noDet: inactive; Cruzain inh Det: inactive

Results for COc1ccc(NS(=O)(=O)c2cc(NC(=O)c3ccco3)ccc2N2CCCC2)cc1 ?
Cruzain inh noDet: inconclusive; Cruzain inh Det: inactive

Results for CCc1ccc(S(=O)(=O)c2c(C(=O)c3ccc(C)c(C)c3)cnc3ccccc23)cc1 ?
Cruzain inh noDet: 13µM; Cruzain inh Det: inactive

How did CCc1nnc(NC(=O)c2ccc(Cl)c(S(=O)(=O)N3CCc4ccccc43)c2)s1 do in these assays?
Cruzain inh noDet: 13µM; Cruzain inh Det: inactive

What do the screens show for `Cc1cccc(C(=O)NNC(=O)c2cc3cc4ccccc4nc3s2)c1`?
Cruzain inh noDet: 20µM; Cruzain inh Det: inactive

How did O=C(Cn1cc(S(=O)(=O)N2CCN(c3ccccc3F)CC2)c2ccccc2c1=O)Nc1ccc(F)cc1Cl do in these assays?
Cruzain inh noDet: inconclusive; Cruzain inh Det: inactive

How did Cc1cc(C(=O)COC(=O)c2ccc(N)c([N+](=O)[O-])c2)c(C)n1-c1ccc2c(c1)OCO2 do in these assays?
Cruzain inh noDet: 13µM; Cruzain inh Det: inactive

How did Oc1ccc(Cl)cc1-c1cc(-c2ccccc2Cl)[nH]n1 do in these assays?
Cruzain inh noDet: inconclusive; Cruzain inh Det: inactive

What do the screens show for `COc1cc(NC(=S)NC(=O)c2ccc(C(C)(C)C)cc2)ccc1NC(=O)c1cccs1`?
Cruzain inh noDet: 13µM; Cruzain inh Det: inactive

How did O=C(CSc1ccccn1)c1ccc2c(c1)OCO2 do in these assays?
Cruzain inh noDet: inactive; Cruzain inh Det: inactive

Results for CCN(CC)CCOC(=O)c1ccc(NC(=O)c2cc3cccc(OC)c3oc2=O)cc1 ?
Cruzain inh noDet: inactive; Cruzain inh Det: inactive

How did Cc1ccc2nc(NC(=O)c3ccc(-c4nc5ccccc5s4)s3)sc2c1 do in these assays?
Cruzain inh noDet: 4µM; Cruzain inh Det: inactive

How did O=c1c(O)c(-c2ccccc2)oc2cc(O)cc(O)c12 do in these assays?
Cruzain inh noDet: inactive; Cruzain inh Det: inactive

What do the screens show for `CCc1ccc2c(c1)C(c1ccc([N+](=O)[O-])cc1)=NNC(c1ccc(Br)cc1)=N2`?
Cruzain inh noDet: 10µM; Cruzain inh Det: inactive

What do the screens show for `Cc1ccc(NC(=O)C2CCCN(c3nnc(C)c4c(C)n(-c5ccccc5)nc34)C2)cc1Cl` (stereo unspecified)?
Cruzain inh noDet: inactive; Cruzain inh Det: inactive

Results for O=C(COC(=O)CCOc1ccccc1)Nc1ccc(Cl)cn1 ?
Cruzain inh noDet: inactive; Cruzain inh Det: inactive

What do the screens show for `CCn1c2ccccc2c2cc(NC(=O)CSc3nnc(-c4cccc(C)c4)o3)ccc21`?
Cruzain inh noDet: 7.9µM; Cruzain inh Det: inactive

Results for C=CCOC(=O)/C(=C\C=C\c1ccccc1)NC(=O)c1ccccc1 ?
Cruzain inh noDet: inconclusive; Cruzain inh Det: 14.1µM

How did O=c1c2c3c(sc2ncn1Cc1ccc(F)cc1)CCC3 do in these assays?
Cruzain inh noDet: 7.94µM; Cruzain inh Det: inactive

What do the screens show for `CCCC1=NN2C(=N)/C(=C\c3cc(C)n(-c4cc(C)cc(C)c4)c3C)C(=O)N=C2S1`?
Cruzain inh noDet: inconclusive; Cruzain inh Det: inactive

How did Cc1cc(C(=O)COC(=O)CC2Sc3ccccc3NC2=O)c(C)n1-c1ccccc1 (stereo unspecified) do in these assays?
Cruzain inh noDet: inconclusive; Cruzain inh Det: inactive

What do the screens show for `CC(=O)c1c(C)n(-c2cccc(C)c2)c2ccc(OC(=O)COc3ccccc3)cc12`?
Cruzain inh noDet: inconclusive; Cruzain inh Det: inactive

What do the screens show for `COc1ccccc1NS(=O)(=O)c1cc(NC(=O)c2cccs2)ccc1N1CCCCC1`?
Cruzain inh noDet: 10µM; Cruzain inh Det: inactive

How did COc1ccc2c(c1)C(=O)[C@@H](OC(=O)NS(=O)(=O)c1ccc(C)cc1)[C@H](c1ccc(OC)c(Br)c1)O2 do in these assays?
Cruzain inh noDet: inactive; Cruzain inh Det: inactive

Results for Cc1ccc(NC(=O)c2ccc(CNS(=O)(=O)c3ccc4c(c3)C(C)(C)C(=O)N4C)cc2)cc1F ?
Cruzain inh noDet: inactive; Cruzain inh Det: inactive

What do the screens show for `COc1cc(-c2noc(-c3ccc(NCC4CCCO4)c([N+](=O)[O-])c3)n2)cc(OC)c1OC` (stereo unspecified)?
Cruzain inh noDet: inconclusive; Cruzain inh Det: inactive

Results for CCN(Cc1ccccc1)C(=O)Cn1c(=O)n(-c2cccc(C)c2)c(=O)c2c1c1cc(C)ccc1n2C ?
Cruzain inh noDet: inactive; Cruzain inh Det: inactive

What do the screens show for `CCCN(C(=O)c1sc2nc3n(c(=O)c2c1C)CCCC3)c1ccccc1C`?
Cruzain inh noDet: inactive; Cruzain inh Det: inactive

What do the screens show for `CCN(CC)S(=O)(=O)c1ccc(NC(=O)[C@H](CSCc2ccccc2)N2Cc3ccccc3C2=O)cc1`?
Cruzain inh noDet: inconclusive; Cruzain inh Det: inactive
